Experimental data: PubChem BioAssay AID602144 (Vanderbilt Specialized Chemistry Center, 2011)
Calls of active or inactive are those of the source. No stated cut-off is given here; in the data, active means remaining activity below about 50%; inactive means the rest.

biological target: Phospholipase D1 (Homo sapiens) (UniProt Q13393); experiment: cellular phospholipase D1 activity inhibition – Calu-1 cells, single concentration (AID 602144); conditions: cellular PLD1 activity, active compounds read low;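 further: tested at 200 nM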
Sequence (Q13393 whole entry, looked up): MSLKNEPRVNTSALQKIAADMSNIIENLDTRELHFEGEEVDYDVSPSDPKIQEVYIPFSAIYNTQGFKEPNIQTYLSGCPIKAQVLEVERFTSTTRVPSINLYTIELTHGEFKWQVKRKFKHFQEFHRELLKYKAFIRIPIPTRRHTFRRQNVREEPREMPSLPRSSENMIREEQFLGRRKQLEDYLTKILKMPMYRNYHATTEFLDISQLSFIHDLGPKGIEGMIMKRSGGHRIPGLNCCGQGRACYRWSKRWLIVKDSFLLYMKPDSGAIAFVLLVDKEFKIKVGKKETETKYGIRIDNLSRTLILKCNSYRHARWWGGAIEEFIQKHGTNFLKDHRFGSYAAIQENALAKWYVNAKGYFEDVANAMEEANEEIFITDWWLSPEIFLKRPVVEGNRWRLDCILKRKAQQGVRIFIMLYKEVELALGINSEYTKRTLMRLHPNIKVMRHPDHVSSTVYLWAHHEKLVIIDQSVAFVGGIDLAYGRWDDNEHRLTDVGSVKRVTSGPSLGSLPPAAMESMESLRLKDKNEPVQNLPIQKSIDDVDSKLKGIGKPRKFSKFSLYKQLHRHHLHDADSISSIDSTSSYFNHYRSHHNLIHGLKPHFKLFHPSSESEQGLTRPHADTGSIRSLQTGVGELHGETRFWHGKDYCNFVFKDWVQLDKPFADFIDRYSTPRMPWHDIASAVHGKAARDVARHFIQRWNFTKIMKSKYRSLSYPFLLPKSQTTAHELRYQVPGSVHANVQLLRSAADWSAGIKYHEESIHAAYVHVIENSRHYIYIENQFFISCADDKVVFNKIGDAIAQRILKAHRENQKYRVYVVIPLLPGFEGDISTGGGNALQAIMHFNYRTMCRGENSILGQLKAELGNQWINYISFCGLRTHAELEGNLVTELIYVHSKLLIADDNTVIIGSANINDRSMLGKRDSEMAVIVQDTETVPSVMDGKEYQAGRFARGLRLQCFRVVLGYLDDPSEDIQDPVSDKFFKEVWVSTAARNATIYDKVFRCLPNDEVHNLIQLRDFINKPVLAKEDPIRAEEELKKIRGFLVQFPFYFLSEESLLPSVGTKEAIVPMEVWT
Sequence (Q13393 whole entry, looked up): as above

| Compound | remaining activity |
| --- | --- |
| O=C(NCCN1CCC(n2c(=O)[nH]c3ccccc32)CC1)Nc1cccc(F)c1 | 20.1% (active) |
| O=C(NCCN1CCN(c2ccncc2)CC1)c1ccc2ccccc2c1 | 139% (inactive) |
| CCCCS(=O)(=O)NCCN1CCC(n2c(=O)[nH]c3ccccc32)CC1 | 124% (inactive) |
| O=C(NCCN1CCC(c2nc3ccccc3[nH]2)CC1)C1CC1c1ccccc1 (stereo not given) | 56.9% (inactive) |
| O=C(NCCN1CCN(c2ncccn2)CC1)c1ccc(F)cc1 | 76.5% (inactive) |
| O=C(NCCN1CCC2(CCc3ccccc32)CC1)c1cnc2ccccc2c1 | 113% (inactive) |
| COc1cccc(N2CCN(CCNC(=O)c3ccc(C(F)(F)F)cc3)CC2)c1 | 102% (inactive) |
| CC(C)[C@@H](CN1CCC(n2c(=O)[nH]c3ccccc32)CC1)NC(=O)[C@@H]1C[C@H]1c1ccccc1 | 82.9% (inactive) |
| O=C1c2ccccc2C(=O)N1CCCNc1ccc2ccccc2c1 | 145% (inactive) |
| CS(=O)(=O)N1CC2(CCN(CCNC(=O)c3ccc4ccccc4c3)CC2)c2ccccc21 | 136% (inactive) |
| O=C(NCCN1CCC(n2c(=O)[nH]c3ccccc32)CC1)C1CCCCCCCCCC1 | 85.9% (inactive) |
| Nc1ccc(C(=O)NCCN2CCC(n3c(=O)[nH]c4ccccc43)CC2)c(F)c1 | 68.5% (inactive) |
| C[C@@H](CN1CCC(n2c(=O)[nH]c3ccccc32)CC1)NC(=O)c1cc2ccccc2[nH]1 | 8.14% (active) |
| C[C@@H](CN1CCC(n2c(=O)[nH]c3ccccc32)CC1)NC(=O)c1ccc(Cl)c(Cl)c1 | 20.9% (active) |
| O=C(NCCN1CCC(C(=O)NCCc2ccccn2)CC1)c1ccc2ccccc2c1 | 101% (inactive) |
| O=C(NCCN1CCC(n2c(=O)[nH]c3ccccc32)CC1)Nc1ccccc1C(F)(F)F | 131% (inactive) |
| C[C@H](CN1CCC(n2nnc3ccccc32)CC1)NC(=O)c1cnc2ccccc2c1 | 38.2% (active) |
| Cc1ccc(C(=O)NCCN2CCN(c3ccccn3)CC2)cc1 | 111% (inactive) |
| Nc1cccc(Cl)c1C(=O)NCCN1CCC(n2c(=O)[nH]c3ccccc32)CC1 | 89.2% (inactive) |
| Cc1ccc(C(=O)N[C@@H](C)CN2CCC(n3c(=O)[nH]c4cc(Br)ccc43)CC2)cc1 | 13% (active) |

| Compound | remaining activity |
| --- | --- |
| O=C(NCCN1CC=C(n2c(=O)[nH]c3ccccc32)CC1)C1CC1c1ccccc1 (stereo not given) | 0% (active) |
| O=C(CCc1ccc(F)cc1)NCCN1CCC(n2c(=O)[nH]c3ccccc32)CC1 | 75.2% (inactive) |
| C[C@@H](CN1CCC(n2c(=O)[nH]c3ccccc32)CC1)NC(=O)c1cccnc1 | 41.1% (active) |
| C[C@@H](CN1CCC(n2c(=O)[nH]c3ccccc32)CC1)NC(=O)c1ccc(F)c(F)c1 | 21.3% (active) |
| O=C(NCCN1CCN(c2ccncc2)CC1)c1c2ccccc2cc2ccccc12 | 183% (inactive) |
| O=C1c2ccccc2C(=O)N1CCCN1CCC(n2c(=O)[nH]c3ccccc32)CC1 | 76.2% (inactive) |
| C[C@@H](CN1CCC(n2c(=O)[nH]c3ccccc32)CC1)NC(=O)c1ccc(C(F)(F)F)cc1 | 36.5% (active) |
| Nc1ccc(C(=O)NCCN2CCC(n3c(=O)[nH]c4ccccc43)CC2)cc1OC(F)(F)F | 72.6% (inactive) |
| O=C(NCCN1CCC(n2c(=O)[nH]c3ccccc32)CC1)Nc1cccc(OC(F)(F)F)c1 | 131% (inactive) |
| C[C@@H](CN1CCC2(CC1)CN(S(C)(=O)=O)c1ccccc12)NC(=O)[C@H]1C[C@@H]1c1ccccc1 | 148% (inactive) |
| O=C(NCCN1CCC(n2c(=O)[nH]c3ccccc32)CC1)C1CCc2ccccc2C1 (stereo not given) | 77.8% (inactive) |
| CN(CCN1CCC(n2c(=O)[nH]c3ccccc32)CC1)C(=O)c1ccc2ccccc2c1 | 75.5% (inactive) |
| C[C@@H](CN1CCC(n2c(=O)[nH]c3ccccc32)CC1)NC(=O)c1ccc[nH]1 | 48.2% (active) |
| O=C(NCCN1CCC(n2c(=O)[nH]c3ccccc32)CC1)c1cccc2cccnc12 | 30.7% (active) |
| O=C(NCCN1CCC2(CC1)CNCc1ccccc12)c1cnc2ccccc2c1 | 95.4% (inactive) |
| O=C(C1C[C@@H]1c1ccccc1)N1CCC2(CC1)C(=O)NCN2c1ccccc1 (stereo not given in full) | 86% (inactive) |
| O=C(NCCN1CCC(n2c(=O)[nH]c3ccccc32)CC1)C1(c2ccccc2)CCC1 | 127% (inactive) |
| O=C(NCCN1CCC(n2c(=O)[nH]c3ccccc32)CC1)C(c1ccccc1)(c1ccccc1)c1ccccc1 | 99% (inactive) |
| Cn1c(C(=O)NCCN2CCN(c3ccncc3)CC2)cc2ccccc21 | 188% (inactive) |
| C[C@@H](CN1CCC(n2c(=O)[nH]c3cc(I)ccc32)CC1)NC(=O)C1CC1c1ccccc1 (stereo not given in full) | 19.9% (active) |
